From PubChem BioAssay
ALOX12 inh – Primary qHTS assay for inhibitors of human arachidonate 12S-lipoxygenase (ALOX12): Round 2. AID 1671190, 2021. Potency, µM (top dose mostly 108 µM), most hits filed as inhibitors. 580,000 tested, 1.1% active. Polyunsaturated fatty acid lipoxygenase ALOX12 (Homo sapiens), P18054. purified 12hLO, xylenol orange hydroperoxide absorbance
Target sequence (P18054 whole entry, looked up): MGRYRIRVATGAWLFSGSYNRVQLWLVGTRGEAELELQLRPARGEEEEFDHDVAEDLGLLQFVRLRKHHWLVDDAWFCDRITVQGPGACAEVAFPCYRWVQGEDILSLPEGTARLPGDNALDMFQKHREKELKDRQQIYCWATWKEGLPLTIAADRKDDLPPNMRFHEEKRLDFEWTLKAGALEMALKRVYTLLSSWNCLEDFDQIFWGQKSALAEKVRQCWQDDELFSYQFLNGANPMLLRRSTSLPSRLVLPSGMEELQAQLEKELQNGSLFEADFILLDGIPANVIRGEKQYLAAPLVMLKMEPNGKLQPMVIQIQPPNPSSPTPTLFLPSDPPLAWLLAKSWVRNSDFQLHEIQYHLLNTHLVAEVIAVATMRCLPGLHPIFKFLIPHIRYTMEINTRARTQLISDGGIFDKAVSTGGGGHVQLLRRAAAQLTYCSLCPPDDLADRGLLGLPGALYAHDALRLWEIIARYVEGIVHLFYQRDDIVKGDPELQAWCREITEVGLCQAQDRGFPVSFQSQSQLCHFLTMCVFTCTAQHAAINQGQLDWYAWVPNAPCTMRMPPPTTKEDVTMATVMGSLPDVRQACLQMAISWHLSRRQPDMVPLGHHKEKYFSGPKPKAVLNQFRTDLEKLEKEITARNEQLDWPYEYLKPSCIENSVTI
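Purified human 12hLO (150 nM final) in 25 mM Hepes, 0.01% Triton X-100, pH 7.0 was preincubated 15 min at room temperature with compound. Then 40 uM arachidonic acid was added, 30 min. Hydroperoxide was read by Fe-XO absorbance ratio 573/405 nm.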
VDR inhibitor – Inhibitors of the vitamin D receptor (VDR): qHTS. Vitamin D3 receptor (Homo sapiens), P11473. VDR-SRC2-3 peptide fluorescence polarization, 2 h. Potency, µM, actives largely listed as inhibitors. 400,000 tested, 0.93% active. AID 504847, 2011
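Fluorescence polarization assay of small-molecule disruption of VDR binding to coregulator peptide SRC2-3. Compounds and controls pin-transferred, then read after 2 h incubation at ambient room temperature.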
Sfp inh – qHTS Assay for Inhibitors of Bacillus subtilis Sfp phosphopantetheinyl transferase (PPTase); 4'-phosphopantetheinyl transferase ffp (Bacillus subtilis), Q9F4F7; Potency, µM, actives largely listed as inhibitors; Biochemical Sfp PPTase activity, qHTS; 310,000 tested, 3.5% active;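 also: the enzyme is Sfp with the accession as filed and its product quenches rhodamine fluorescence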
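Reaction rates are the 30-min fluorescence difference (ex 525, em 598 nm) in wells containing 15 nM Sfp, 5 uM rhodamine-CoA and 12.5 uM BHQ-2-YbbR at pH 7.6 with 10 mM MgCl2.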
G9a block – qHTS Assay for Inhibitors of Histone Lysine Methyltransferase G9a | 350,000 tested, 8.8% active | G9a H3K9 monomethylation, AlphaScreen, 2 h | AID 504332, 2011 | Potency, µM (top dose mostly 102 µM), hits mostly inhibitors; also: nearly all actives have a fitted effect of over 75% in size
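Enzyme 20 nM + cpd, 15 min RT; add b-H3K9 pep 500 nM / SAM 20 uM; 2 h RT; anti-H3K9me1 Ab 0.5 ug/mL + SA donor / anti-rabbit acceptor beads 20 ug/mL each, 10 min; AlphaScreen read.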
GRP78 ERSR act – qHTS for Inducers of the Endoplasmic Reticulum Stress Response (ERSR) in Human Glioma: qHTS; U87-MG GRP78 promoter luciferase reporter, 16 h; Potency, µM, actives largely listed as activators; 420,000 tested, 0.02% active; also: series mostly up to about 76 µM; nearly all actives have a fitted effect of over 35% in size
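Stably transfected U87-MG human glioma cells carrying a GRP78-based luminescent sensor were seeded at 1000 cells/well, pin-dosed with compounds and incubated 16 h. Luciferase reagent was then added, and end-point luminescence was read after 10 min at room temperature.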
Each line names hits and unclear results; the compound was inactive in the other large screens; ! = repeats disagree. The sample as a whole holds a higher share of hits than the screen did. Calls follow the shape of the dose curve; as a rule, active = well fitted curve in the direction sought with a large enough effect; inconclusive = small, poorly fitted or top-dose-only effect, or another doubt; inactive = no such curve, though single readings can be large; an effect the other way counts as inactive or inconclusive.

COc1ccccc1C(=O)CSc1nccn1C	ALOX12 inh inconclusive, Sfp inh 56µM, G9a block inconclusive
O=C(OCC(=O)N1CCCc2ccccc21)c1ccc(S(=O)(=O)C(F)F)cc1	G9a block 50µM (no result: Sfp inh)
Cc1cccc(C)c1NC(=O)CN1C(=O)NC(c2ccccc2Cl)C2=C1COC2=O (configuration not stated)	none (no result: VDR inhibitor, Sfp inh, G9a block, GRP78 ERSR act)
CCOC(=O)C1CCCCN1Cc1cc(OC)ccc1OC (configuration not stated)	ALOX12 inh inconclusive, G9a block 13µM
COc1ccc(C(=O)Oc2c(OC)cc(C(=S)N3CCOCC3)cc2OC)cc1OC	ALOX12 inh inconclusive, VDR inhibitor inconclusive, Sfp inh 39.8µM
Clc1ccc(OCCN2CCOCC2)cc1Cl	ALOX12 inh inconclusive, G9a block 13µM
Cc1cc(=O)oc2c(C)c(OCC(=O)NC3CCS(=O)(=O)C3)ccc12 (configuration not stated)	none (no result: VDR inhibitor, Sfp inh, G9a block, GRP78 ERSR act)
CCOC(=O)C1CCCN(c2c(NCCCN(C)c3ccccc3)c(=O)c2=O)C1 (configuration not stated)	ALOX12 inh inconclusive, G9a block 56µM
CCOC(=O)c1c(-c2ccccc2)csc1NC(=O)c1ccc(S(=O)(=O)N2CC(C)OC(C)C2)cc1 (configuration not stated)	none
CCN1CCc2c(sc(NC(=O)Cc3ccccc3)c2C(N)=O)C1	none (no result: G9a block)
Cc1cnc(C(=O)Nc2nnc(C)s2)cn1	Sfp inh 79.4µM, G9a block 2µM
COc1ccc(/C=C2\SC(N3CCCCC3)=NC2=O)cc1OC	none
Cc1ccc(C(=O)Nc2ccc(O)c(-c3nc4cc(C)ccc4o3)c2)cc1	none (no result: VDR inhibitor, Sfp inh, G9a block, GRP78 ERSR act)
COc1ccc(C/C(C)=N/NC(=S)Nc2ccccc2F)cc1	ALOX12 inh inconclusive, G9a block inconclusive
CCOC(=O)c1ccc(CSC(=N)N)o1	none
CC(=O)Nc1ccc(S(=O)(=O)Nc2nc3ccc([N+](=O)[O-])cc3s2)cc1	ALOX12 inh inconclusive, G9a block 44.7µM
CC(C)(C)c1cc(CCC(=O)N2CCCC2)cc(C(C)(C)C)c1O	none
COc1ccc(OC)c(C2CC(=O)NC(SC)=C2C#N)c1 (configuration not stated)	G9a block inconclusive
O=C(Nc1ccc(F)c(Cl)c1)C1CCCN(c2ncnc3nc[nH]c23)C1 (configuration not stated)	none (no result: VDR inhibitor, Sfp inh, G9a block, GRP78 ERSR act)
Cc1ccc(Cc2c(-c3ccco3)nc3c4ccccc4ccn23)cc1	ALOX12 inh 5µM (no result: VDR inhibitor, Sfp inh, G9a block)
CCOC(=O)N1CCN(S(=O)(=O)c2ccc(C(=O)N(CCCN(C)C)c3nc4ccc(CC)cc4s3)cc2)CC1	G9a block inconclusive
Cc1ccc(C(=O)CC(=O)c2ccc(C)cc2C)c(C)c1	none (no result: VDR inhibitor, Sfp inh, G9a block, GRP78 ERSR act)
Cc1ccc(C(=O)NCc2sccc2C)cn1	none (no result: VDR inhibitor, Sfp inh, G9a block, GRP78 ERSR act)
CCOC(=O)N1CCN(c2c(NCCCN(CC)c3cccc(C)c3)c(=O)c2=O)CC1	G9a block 14µM
CCn1c(N)c(C(=O)Nc2ccccc2C(=O)OC)sc1=S	ALOX12 inh inconclusive, Sfp inh 35µM, G9a block inconclusive
Cc1ccccc1Nc1nnc(SCC2CCCCO2)s1 (configuration not stated)	G9a block inconclusive
Cc1nc(NC(=O)c2ccccc2)sc1-c1csc(Nc2ccc(F)cc2)n1	G9a block 32µM (no result: ALOX12 inh, VDR inhibitor, GRP78 ERSR act)
O=C(c1cc(-c2ccco2)[nH]n1)N1CCN(c2ccccn2)CC1	none (no result: VDR inhibitor, Sfp inh, G9a block, GRP78 ERSR act)
COc1cc(/C=C/C(=O)c2cc3ccccc3o2)c2c(c1)CC(C)O2 (configuration not stated)	none (no result: VDR inhibitor, Sfp inh, G9a block, GRP78 ERSR act)
C/C=C/Cn1c(SCCCc2ccccc2)nc2c1c(=O)[nH]c(=O)n2C	ALOX12 inh inconclusive, G9a block 44.7µM
FC(F)(F)c1cc(-c2cccs2)nc2cc(-c3ccccc3)nn12	none
O=C(NNC(=S)Nc1cccc(C(F)(F)F)c1)c1ccccc1Cl	ALOX12 inh inconclusive, VDR inhibitor inconclusive, G9a block 3.16µM
Cc1ccc(C2SCC(=O)N2Cc2cn3ccsc3n2)o1 (configuration not stated)	Sfp inh 56µM, G9a block inconclusive
CCn1c(CC(=O)Nc2cccc(Cl)c2Cl)nnc1SCCOc1ccc(OC)cc1	ALOX12 inh inconclusive, G9a block 25µM
Cn1c(=O)c2c(nc(NCc3ccc4c(c3)OCO4)n2Cc2cccc(Br)c2)n(C)c1=O	none (no result: VDR inhibitor, Sfp inh, G9a block, GRP78 ERSR act)
COc1ccc(CNC(=S)Nc2ccc(F)c(Cl)c2)cc1	none
CCOC(=O)C1CCN(S(=O)(=O)c2ccc(-c3cc(C(F)(F)F)n(C)n3)s2)CC1	none (no result: G9a block)
Cc1ccccc1CC(=O)N1CCN(C(=O)c2nnn3c2COC(c2ccccc2)C3)CC1 (configuration not stated)	none (no result: VDR inhibitor, Sfp inh, G9a block, GRP78 ERSR act)
O=C(/C=C/c1ccc(NC(=O)c2ccccc2-c2ccccc2C(=O)O)cc1)c1ccccc1	ALOX12 inh inconclusive, VDR inhibitor 20µM (no result: G9a block)
NC(=O)CCS(=O)(=O)CCN1CCN(S(=O)(=O)c2ccccc2)CC1	none (no result: VDR inhibitor, Sfp inh, G9a block, GRP78 ERSR act)
Cc1cc(C)c(C#N)c(Sc2ccccc2N)n1	G9a block 7.94µM
COc1ccc(CN(C)c2nn3c(=O)cc(C)nc3s2)cc1OC	none (no result: VDR inhibitor, Sfp inh, G9a block, GRP78 ERSR act)
Cc1ccc(-c2c(NC(=O)CN3CCN(CCO)CC3)oc3ccccc3c2=O)cc1	none (no result: VDR inhibitor, Sfp inh, G9a block, GRP78 ERSR act)
Cc1cc(/C=C(\C#N)C(=O)O)c(C)n1-c1ccc(Br)cc1	G9a block 71µM
CC(=O)OCCNc1cc(SCc2ccco2)c2nonc2c1[N+](=O)[O-]	Sfp inh 45µM, G9a block 45µM (no result: ALOX12 inh)
CCN1CCc2c(sc(NC(=S)NC(=O)c3ccco3)c2C(N)=O)C1	Sfp inh 22µM, G9a block 20µM
COc1ccc(NC(=S)NCCSc2ccc(Cl)cc2)c(OC)c1	ALOX12 inh inconclusive, Sfp inh inconclusive, G9a block 13µM
CCOc1ccc(Nc2nc(NCC3CCCO3)c3ccccc3n2)cc1 (configuration not stated)	ALOX12 inh inconclusive, Sfp inh 35.5µM, G9a block 39.8µM
COC(=O)c1sccc1S(=O)(=O)Nc1ccccc1OC(F)F	none (no result: VDR inhibitor, Sfp inh, G9a block, GRP78 ERSR act)
CCOC(=O)C1CCCN(S(=O)(=O)CCNC(=O)c2cccc(OC)c2)C1 (configuration not stated)	VDR inhibitor inconclusive, G9a block 11µM (no result: Sfp inh)
CCOC(=O)C1(C)NC(c2ccccc2F)C2C(=O)N(c3cccc(C(C)=O)c3)C(=O)C21 (configuration not stated)	VDR inhibitor 25µM
O=C(O)c1cccc(NS(=O)(=O)c2ccc(-c3ccc(S(=O)(=O)Nc4cccc(C(=O)O)c4)cc3)cc2)c1	G9a block 50µM
N#CC1=C(N)OC2=C(C(=O)CC(c3ccccc3Cl)C2)C1c1ccc(Cl)cc1 (configuration not stated)	ALOX12 inh 15.8µM (no result: VDR inhibitor, Sfp inh, G9a block, GRP78 ERSR act)
O=C(c1ccc(S(=O)(=O)N2CCC(c3nc4ccccc4s3)CC2)cc1)N1CCOCC1	Sfp inh inconclusive, G9a block 40µM
